Experimental findings from PubChem BioAssay (EPA / NIEHS) are described below.

Records with an inconclusive call do not appear. Calls of active or inactive are those of the source. Rule for the calls, unless noted: active = hit-call score of the fitted dose curve at least 0.9, where 1 is the maximum; inactive = score below 0.9.

The target in assay [1] is Paired box protein Pax-6 (Homo sapiens) (UniProt P26367). In words: ATG_Pax6_CIS: Attagene CIS-FACTORIAL HepG2 Assay for human Paired Box 6 (PAX6) (AID 2282956). The settings on record: HepG2 CIS-FACTORIAL PAX6 reporter transcription, RNA readout; actives raise or lower the signal. In short, it runs like this: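 Multiplexed cis-reporter HepG2 system; 24 h treatment; reporter mRNA read by RT-PCR/CE fluorescence; bidirectional fit vs DMSO.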

Assay [2] in a line: ATG_PXRE_CIS: Attagene CIS-FACTORIAL HepG2 Assay for human Pregnane X Receptor Element (PXRE) (AID 2282957). The settings on record: HepG2 Attagene CIS-FACTORIAL PXRE reporter, mRNA; actives raise or lower the signal. The procedure, abridged:
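Transfect HepG2 with MRTUs (cis promoter elements); dose chemical, incubate 24 h; isolate RNA, RT with oligo(dT), PCR, 6-FAM label, HpaI cut, CE. Gain/loss fit vs DMSO.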

Assay [3] is described as follows: ATG_RORE_CIS: Attagene CIS-FACTORIAL HepG2 Assay for human RAR-related Orphan Receptor Element (RORE) (AID 2282959). The settings on record: HepG2 Attagene cis-factorial RORE reporter, mRNA; actives raise or lower the signal. In short, it runs like this: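 Cells were HepG2 carrying transfected cis-regulated reporter constructs, dosed for 24 hours. Total RNA was reverse-transcribed and reporter cDNA amplified, fluorescently labeled and sized by capillary electrophoresis. Activity was fitted bidirectionally relative to DMSO.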

The nature of assay [4]: ATG_Sox_CIS: Attagene CIS-FACTORIAL HepG2 Assay for human SRY-box transcription factor (SOX) (AID 2282960). The settings on record: HepG2 Attagene cis-factorial SOX reporter, mRNA; actives raise or lower the signal. In short, it runs like this: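 Transient MRTU transfection of HepG2; 24 h compound incubation; TriZol RNA, oligo(dT) RT, PCR, 6-FAM primer extension, HpaI cut, CE. Bidirectional fit, DMSO = baseline.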

The nature of assay [5]: ATG_SREBP_CIS: Attagene CIS-FACTORIAL HepG2 Assay for human Sterol Regulatory Element Binding (SREBP) (AID 2282962). The settings on record: HepG2 Attagene cis-factorial SREBP reporter, mRNA; actives raise or lower the signal. In short, it runs like this: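 mRNA induction of transfected cis-promoter reporters in HepG2 cells, 24 h post-dose. Detection: RT-PCR with 6-FAM-labelled products, HpaI digest, capillary electrophoresis. DMSO served as negative control and baseline.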

Assay [6] deals with Signal transducer and activator of transcription 3 (Homo sapiens) (UniProt P40763). The experiment in a line: ATG_STAT3_CIS: Attagene CIS-FACTORIAL HepG2 Assay for human Signal Transducer and Activator of Transcription 3 (STAT3) (AID 2282963). The settings on record: HepG2, Attagene cis-factorial STAT3 reporter transcription; actives raise or lower the signal. The procedure, abridged: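 HepG2 cells transiently transfected with cis-element-driven multiple reporter transcription units; after 24 h chemical exposure, reporter mRNA measured by RT-PCR, 6-FAM primer-extension labelling, HpaI digestion and capillary electrophoresis. Bidirectional fitting versus DMSO baseline.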

Assay [7] is described as follows: ATG_TA_CIS: Attagene CIS-FACTORIAL HepG2 Assay for human TA Basal Promoter (AID 2282964). The settings on record: HepG2 Attagene CIS-factorial TA basal promoter reporter; actives raise or lower the signal. In short, it runs like this: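 Background-control readout: TA basal promoter reporter mRNA, fitted in both directions relative to DMSO. Measured by RT-PCR and capillary electrophoresis 24 hours after treating HepG2 human liver cells transiently carrying multiplexed cis-regulated reporter constructs.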

A short description of assay [8]: ATG_TCF_b_cat_CIS: Attagene CIS-FACTORIAL HepG2 Assay for human T-Cell-Factor with beta-catenin (TCF/b-cat) (AID 2282965). The settings on record: HepG2 TCF/beta-catenin cis-reporter transcription, actives raise or lower the signal. The procedure, abridged:
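Using capillary electrophoresis as the read-out, labelled reporter cDNA fragments from transiently transfected HepG2 were sized and quantified. Exposure lasted 24 hours; activity in either direction was referenced to DMSO.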

Assay [9] in a line: ATG_TAL_CIS: Attagene CIS-FACTORIAL HepG2 Assay for human TAL Basal Promoter (AID 2282966).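 Note: background control endpoint measuring basal TAL promoter reporter mRNA not a specific factor.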 The settings on record: HepG2 Attagene cis-factorial TAL promoter reporter; actives raise or lower the signal. The procedure, abridged: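 Fluorescence of labelled reporter cDNA fragments, resolved by capillary electrophoresis, gave the readout. Human HepG2 liver cells carried transiently transfected cis-element reporter units and were treated for 24 hours; activity was fitted bidirectionally against DMSO.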

A short description of assay [10]: ATG_TGFb_CIS: Attagene CIS-FACTORIAL HepG2 Assay for human Transforming Growth Factor (TGF) (AID 2282967). The settings on record: HepG2 Attagene CIS TGFb reporter, mRNA transcription; actives raise or lower the signal. In short, it runs like this:
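Endogenous TGFB1-linked transcription factor activity read as reporter mRNA via RT-PCR and capillary electrophoresis, 24 h after dosing transiently transfected HepG2 cells. Gain or loss of signal fitted relative to DMSO.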

Assay [11] is described as follows: ATG_VDRE_CIS: Attagene CIS-FACTORIAL HepG2 Assay for human Vitamin D Receptor Element (VDRE) (AID 2282968). The settings on record: HepG2 VDRE cis-reporter transcription, actives raise or lower the signal. In short, it runs like this:
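HepG2 cells transiently transfected with cis-element reporter units, dosed 24 h; reporter mRNA measured by RT-PCR, 6-FAM labeling, HpaI digestion and capillary electrophoresis. Activity fitted bidirectionally against DMSO baseline.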

The target of assay [12] is Steroid hormone receptor ERR1 (Homo sapiens) (UniProt P11474). In words: ATG_ERRa_TRANS: Attagene TRANS-FACTORIAL HepG2 Assay for human Estrogen-Related Receptor alpha (ERRa) (AID 2282971; active = hit-call score of the fitted dose curve at least 0.9, where 1 is the maximum). The settings on record: HepG2 Attagene TRANS reporter, ERRa transactivation. In short, it runs like this: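 Reporter transcript induction was quantified by RT-PCR and capillary electrophoresis of FAM-labelled, HpaI-cut products after 24 h treatment of HepG2 cells carrying transiently transfected GAL4-UAS reporter units and an exogenous ERRa-Gal4 fusion; activity scored as increase over DMSO.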

Assay [13] addresses X-box-binding protein 1 (Homo sapiens) (UniProt P17861). In words: ATG_Xbp1_CIS: Attagene CIS-FACTORIAL HepG2 Assay for human X-box Binding Protein 1 (XBP1) (AID 2282972). The settings on record: HepG2 XBP1 cis-element reporter, Attagene multiplex; actives raise or lower the signal. In short, it runs like this: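 Fluorescence-labelled cDNA fragments from reporter transcripts, separated by capillary electrophoresis, give the signal. Source: HepG2 cells transfected with promoter-driven reporter units, harvested 24 h post-dose. DMSO served as reference for bidirectional curve fitting.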

A short description of assay [14]: ATG_M_19_TRANS: Attagene TRANS-FACTORIAL HepG2 Assay for M19 Transcription Factor (Internal Marker) (AID 2282974; active = hit-call score of the fitted dose curve at least 0.9, where 1 is the maximum). The settings on record: HepG2 Attagene TRANS-FACTORIAL M19 internal marker reporter. The procedure, abridged: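 Cells: human HepG2, transiently transfected with multiplexed reporter transcription units. Exposure: 24 h. Detection: RT-PCR of reporter mRNA with capillary electrophoresis. Analysis: gain-of-signal vs DMSO.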

Assay [15] in a line: ATG_GAL4_TRANS: Attagene TRANS-FACTORIAL HepG2 Assay for GAL4 (Internal Marker) (AID 2282976; active = hit-call score of the fitted dose curve at least 0.9, where 1 is the maximum). The settings on record: HepG2 Attagene TRANS GAL4 internal marker reporter. In short, it runs like this:
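First, HepG2 cells were transfected with reporter units under GAL4-UAS control. Next, they were treated with chemical for 24 h. Finally, RNA was reverse-transcribed, PCR-amplified, FAM-labelled and resolved by capillary electrophoresis, with induction scored against DMSO.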

The target in assay [16] is Estrogen-related receptor gamma (Homo sapiens) (UniProt P62508). The experiment in a line: ATG_ERRg_TRANS: Attagene TRANS-FACTORIAL HepG2 Assay for human Estrogen-Related Receptor gamma (ERRg) (AID 2282977; active = hit-call score of the fitted dose curve at least 0.9, where 1 is the maximum;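 note: hits increase reporter signal over DMSO so potencies reflect activators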). The settings on record: HepG2 Attagene TRANS reporter, ERRg transactivation. In short, it runs like this: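 Transient HepG2 transfectants, 24 h compound exposure, GAL4-UAS reporter mRNA by RT-PCR/6-FAM labelling/capillary electrophoresis; positive direction vs DMSO.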

In assay [17] the target is Transcription factor Sp1 (Homo sapiens) (UniProt P08047). In words: ATG_Sp1_CIS: Attagene CIS-FACTORIAL HepG2 Assay for human Specificity Protein 1 (Sp1) (AID 2282961). The settings on record: HepG2 Sp1 cis-reporter transcription, actives raise or lower the signal. In short, it runs like this: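 Endogenous Sp1 activity was gauged in human liver HepG2 cells bearing transfected reporter units under a cis-regulating promoter. After 24 h dosing, reporter mRNA was quantified by RT-PCR with capillary electrophoresis, and activity fitted bidirectionally versus DMSO.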

In assay [18] the target is Estrogen receptor (Homo sapiens) (UniProt P03372). The experiment in a line: ATG_ERa_TRANS: Attagene TRANS-FACTORIAL HepG2 Assay for human Estrogen Receptor alpha (ERa) (AID 2282970; active = hit-call score of the fitted dose curve at least 0.9, where 1 is the maximum). The settings on record: HepG2 Attagene TRANS ERa GAL4 reporter, mRNA. The procedure, abridged: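 Human liver HepG2, transient transfection of multiple GAL4-UAS reporter units; TRANS format (exogenous NR-Gal4 chimera). 24 h dosing. Readout: reporter mRNA, RT-PCR, 6-FAM primer extension, HpaI digest, capillary electrophoresis. Positive direction vs DMSO.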

Assay [19] concerns the target Nuclear receptor subfamily 1 group I member 3 (Homo sapiens) (UniProt Q14994). In words: ATG_CAR_TRANS: Attagene TRANS-FACTORIAL HepG2 Assay for human Constitutive Androstane Receptor (CAR) (AID 2282969; active = hit-call score of the fitted dose curve at least 0.9, where 1 is the maximum;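 note: activators raise reporter mRNA above DMSO so AC50 marks induction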). The settings on record: HepG2 Attagene TRANS-FACTORIAL CAR reporter. In short, it runs like this: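 HepG2 cells transiently transfected with multiplexed GAL4-UAS reporter units expressing chimeric NR-Gal4 proteins; compound exposure 24 h. Reporter mRNA measured by RT-PCR, 6-FAM labelling, HpaI digestion and capillary electrophoresis; gain-of-signal fitted against DMSO baseline.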

X-box-binding protein 1 (Homo sapiens), sequence (P17861 whole entry, looked up, the tested form may be a part): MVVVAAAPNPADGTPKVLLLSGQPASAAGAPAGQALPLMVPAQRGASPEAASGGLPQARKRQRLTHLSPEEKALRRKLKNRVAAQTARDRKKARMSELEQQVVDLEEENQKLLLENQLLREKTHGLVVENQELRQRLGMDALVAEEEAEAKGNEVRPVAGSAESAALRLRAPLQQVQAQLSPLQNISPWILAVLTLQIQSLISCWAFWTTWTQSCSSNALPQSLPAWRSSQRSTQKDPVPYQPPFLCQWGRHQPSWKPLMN
Estrogen receptor (Homo sapiens), sequence (P03372 whole entry, looked up, the tested form may be a part): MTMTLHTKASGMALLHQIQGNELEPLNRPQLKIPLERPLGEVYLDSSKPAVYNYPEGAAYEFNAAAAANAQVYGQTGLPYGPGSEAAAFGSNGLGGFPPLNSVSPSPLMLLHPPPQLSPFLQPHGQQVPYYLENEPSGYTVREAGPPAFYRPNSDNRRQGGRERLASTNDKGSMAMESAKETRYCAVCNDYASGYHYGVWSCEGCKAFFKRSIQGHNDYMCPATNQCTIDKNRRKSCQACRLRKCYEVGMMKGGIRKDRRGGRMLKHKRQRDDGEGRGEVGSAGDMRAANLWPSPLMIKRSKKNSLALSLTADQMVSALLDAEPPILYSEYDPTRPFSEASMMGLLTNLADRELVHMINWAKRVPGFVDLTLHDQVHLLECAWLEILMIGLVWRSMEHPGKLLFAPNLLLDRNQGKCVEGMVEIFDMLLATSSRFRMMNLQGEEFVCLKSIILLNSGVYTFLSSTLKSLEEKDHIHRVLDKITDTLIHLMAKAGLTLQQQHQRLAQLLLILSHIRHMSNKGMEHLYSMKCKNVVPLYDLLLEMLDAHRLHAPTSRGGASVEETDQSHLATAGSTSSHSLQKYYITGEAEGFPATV
Signal transducer and activator of transcription 3 (Homo sapiens), sequence (P40763 whole entry, looked up): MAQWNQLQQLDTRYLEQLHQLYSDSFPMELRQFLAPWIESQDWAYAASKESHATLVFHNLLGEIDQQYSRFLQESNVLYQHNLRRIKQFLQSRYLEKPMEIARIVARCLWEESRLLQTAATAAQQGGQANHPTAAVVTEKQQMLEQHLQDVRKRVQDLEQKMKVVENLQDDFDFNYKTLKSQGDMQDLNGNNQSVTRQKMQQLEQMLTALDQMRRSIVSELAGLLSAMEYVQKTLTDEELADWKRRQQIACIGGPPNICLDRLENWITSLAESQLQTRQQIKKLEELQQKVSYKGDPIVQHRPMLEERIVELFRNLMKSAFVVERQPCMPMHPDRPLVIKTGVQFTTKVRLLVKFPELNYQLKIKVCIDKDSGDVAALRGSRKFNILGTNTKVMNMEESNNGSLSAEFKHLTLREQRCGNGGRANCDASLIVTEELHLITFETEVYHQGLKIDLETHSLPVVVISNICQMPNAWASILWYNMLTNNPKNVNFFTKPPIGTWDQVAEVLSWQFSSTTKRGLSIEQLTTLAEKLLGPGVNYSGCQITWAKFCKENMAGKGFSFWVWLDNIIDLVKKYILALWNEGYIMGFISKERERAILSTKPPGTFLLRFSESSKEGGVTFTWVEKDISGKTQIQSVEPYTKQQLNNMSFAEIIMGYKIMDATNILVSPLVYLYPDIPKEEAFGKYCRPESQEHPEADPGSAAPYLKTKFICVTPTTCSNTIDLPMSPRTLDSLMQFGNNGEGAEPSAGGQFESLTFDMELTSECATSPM
Estrogen-related receptor gamma (Homo sapiens), sequence (P62508 whole entry, looked up, the tested form may be a part): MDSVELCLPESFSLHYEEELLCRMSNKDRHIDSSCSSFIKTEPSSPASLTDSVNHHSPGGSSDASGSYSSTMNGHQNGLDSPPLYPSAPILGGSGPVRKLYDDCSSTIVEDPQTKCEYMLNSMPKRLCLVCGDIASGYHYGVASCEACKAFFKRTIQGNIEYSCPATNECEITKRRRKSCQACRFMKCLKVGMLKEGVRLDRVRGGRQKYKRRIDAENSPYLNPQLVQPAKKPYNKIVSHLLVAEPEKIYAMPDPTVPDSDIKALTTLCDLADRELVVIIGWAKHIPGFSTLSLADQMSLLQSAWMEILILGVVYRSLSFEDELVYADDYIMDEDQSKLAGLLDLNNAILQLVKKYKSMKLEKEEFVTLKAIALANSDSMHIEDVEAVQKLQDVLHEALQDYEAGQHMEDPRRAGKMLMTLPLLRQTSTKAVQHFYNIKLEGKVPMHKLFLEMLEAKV
Paired box protein Pax-6 (Homo sapiens), sequence (P26367 whole entry, looked up): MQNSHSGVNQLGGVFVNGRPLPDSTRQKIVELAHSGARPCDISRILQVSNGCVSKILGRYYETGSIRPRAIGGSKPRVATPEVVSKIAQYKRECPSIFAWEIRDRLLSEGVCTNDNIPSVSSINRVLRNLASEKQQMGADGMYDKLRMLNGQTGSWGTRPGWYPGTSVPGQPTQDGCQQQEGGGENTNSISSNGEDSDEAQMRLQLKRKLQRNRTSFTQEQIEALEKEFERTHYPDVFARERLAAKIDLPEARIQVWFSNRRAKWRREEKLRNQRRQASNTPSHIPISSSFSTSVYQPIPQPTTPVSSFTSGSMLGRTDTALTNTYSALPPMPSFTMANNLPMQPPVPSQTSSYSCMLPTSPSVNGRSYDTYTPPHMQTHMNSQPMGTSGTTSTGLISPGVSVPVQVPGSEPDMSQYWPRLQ
Transcription factor Sp1 (Homo sapiens), sequence (P08047 whole entry, looked up): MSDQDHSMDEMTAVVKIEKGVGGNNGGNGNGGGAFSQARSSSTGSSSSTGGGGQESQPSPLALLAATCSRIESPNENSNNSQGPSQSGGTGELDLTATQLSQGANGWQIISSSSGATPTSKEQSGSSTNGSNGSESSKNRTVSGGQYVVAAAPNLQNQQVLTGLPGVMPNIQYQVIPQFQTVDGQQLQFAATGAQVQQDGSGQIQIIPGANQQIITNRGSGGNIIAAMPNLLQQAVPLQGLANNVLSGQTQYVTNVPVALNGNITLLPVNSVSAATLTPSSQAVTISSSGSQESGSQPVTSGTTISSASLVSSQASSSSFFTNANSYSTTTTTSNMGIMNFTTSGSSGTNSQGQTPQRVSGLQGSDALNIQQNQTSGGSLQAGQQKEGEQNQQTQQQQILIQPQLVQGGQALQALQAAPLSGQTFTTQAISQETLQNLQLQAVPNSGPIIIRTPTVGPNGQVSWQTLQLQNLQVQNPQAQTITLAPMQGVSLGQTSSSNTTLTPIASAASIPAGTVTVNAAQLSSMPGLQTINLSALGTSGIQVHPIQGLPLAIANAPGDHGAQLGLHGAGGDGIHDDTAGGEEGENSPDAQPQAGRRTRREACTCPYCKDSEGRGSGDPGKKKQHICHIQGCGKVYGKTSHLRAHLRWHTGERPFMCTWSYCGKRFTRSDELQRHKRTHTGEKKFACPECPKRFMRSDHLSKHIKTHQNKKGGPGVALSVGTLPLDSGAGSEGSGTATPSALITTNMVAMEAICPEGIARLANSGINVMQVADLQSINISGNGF
Nuclear receptor subfamily 1 group I member 3 (Homo sapiens), sequence (Q14994 whole entry, looked up, the tested form may be a part): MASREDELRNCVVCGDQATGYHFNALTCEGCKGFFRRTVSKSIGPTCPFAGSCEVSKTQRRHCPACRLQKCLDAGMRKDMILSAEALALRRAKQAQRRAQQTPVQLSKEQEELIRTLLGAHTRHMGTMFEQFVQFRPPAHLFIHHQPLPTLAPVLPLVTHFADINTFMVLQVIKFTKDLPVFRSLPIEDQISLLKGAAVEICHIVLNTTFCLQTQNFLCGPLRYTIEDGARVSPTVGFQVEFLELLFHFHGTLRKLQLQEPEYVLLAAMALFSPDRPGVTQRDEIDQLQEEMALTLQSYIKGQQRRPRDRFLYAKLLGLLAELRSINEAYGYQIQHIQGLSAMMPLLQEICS
Steroid hormone receptor ERR1 (Homo sapiens), sequence (P11474 whole entry, looked up, the tested form may be a part): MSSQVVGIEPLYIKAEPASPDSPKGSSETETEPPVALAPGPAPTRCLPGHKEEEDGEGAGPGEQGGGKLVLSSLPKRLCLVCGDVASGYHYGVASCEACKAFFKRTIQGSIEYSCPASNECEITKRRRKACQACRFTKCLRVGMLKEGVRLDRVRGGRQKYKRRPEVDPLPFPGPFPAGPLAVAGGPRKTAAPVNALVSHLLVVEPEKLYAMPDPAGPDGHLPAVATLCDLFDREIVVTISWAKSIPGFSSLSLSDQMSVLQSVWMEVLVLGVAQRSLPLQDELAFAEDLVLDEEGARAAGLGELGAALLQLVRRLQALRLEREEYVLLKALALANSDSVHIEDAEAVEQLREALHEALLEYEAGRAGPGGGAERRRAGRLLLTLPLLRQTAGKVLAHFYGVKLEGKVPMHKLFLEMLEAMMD

Regarding `O=C1CCCC1`, the compound was called inactive in assay [1], in assay [3], in assay [4], in assay [5], in assay [6] and in [7]. Moreover, the compound was classed as inactive in [8], in [9], in assay [10], in assay [11], in [12] and in assay [13]. The outcome in assay [14], in assay [15] and in [16] was inactive. The concentration at half-maximal activity (AC50) in assay [2] was 62.7 µM (active).
As to `C[C@]12CCC(=O)C=C1CC[C@@H]1[C@@H]2C(=O)C[C@@]2(C)[C@H]1CC[C@]2(O)C(=O)CO`, the result in assay [1], in [3], in [4], in assay [17], in assay [6] and in assay [7] was inactive. In addition, the compound was called inactive in [8], in assay [9], in assay [10], in [18], in [13] and in [15]. For the same compound, in assay [2], the AC50 was 39.5 µM (active).
In the case of `O=C1c2cccc(O)c2C(=O)c2c(O)cc(CO)cc21`, the outcome in [1], in assay [3], in assay [4], in [17], in assay [6] and in assay [8] was inactive. The compound was classed as inactive in [9], in [10], in assay [11], in assay [19], in [12] and in [13]. The call in assay [14] and in assay [16] was inactive. Further, the results for the half-maximal activity concentration (AC50) in assay [2] and in assay [18] were 8.72 µM (active) and 5.81 µM (active), respectively.
As to `CC(C)=CCC/C(C)=C\C#N`, the call in assay [1], in assay [3], in [4], in assay [17], in [5] and in assay [7] was inactive. Also, the call in assay [9], in [10], in assay [11], in assay [19], in assay [18] and in assay [13] was inactive. Besides, the compound was classed as inactive in [14] and in [15]. In [2], the AC50 was 28.1 µM (active).
Turning to `COC(=O)C1=C(C)NC(C)=C(C(=O)OCC(C)C)C1c1ccccc1[N+](=O)[O-]` (stereo not drawn), the outcome in assay [1], in assay [17], in [5], in assay [6], in assay [7] and in [8] was inactive. Moreover, the call in assay [9], in [10], in [19], in [13] and in assay [15] was inactive.
As for `NC(=O)OCC(COC(N)=O)c1ccccc1`, the call in [1], in [2], in assay [3], in assay [17], in assay [5] and in [6] was inactive. Also, the compound was classed as inactive in assay [7], in [8], in [10], in assay [18], in [13] and in [15].
In the case of `C=C(C)[C@H]1CC=C(C)CC1`, the result in [1], in assay [4], in assay [17], in assay [5], in [9] and in [10] was inactive. In addition, the outcome in assay [19], in [18], in assay [13] and in assay [15] was inactive. Also, in assay [2], the AC50 was 51 µM (active).
In the case of `N=c1ccn2c(n1)O[C@H]1[C@H](O)[C@@H](CO)O[C@H]12`, the outcome in [1], in [2], in assay [3], in assay [17], in [5] and in [6] was inactive. Besides, the outcome in assay [8], in assay [9], in [10], in assay [11], in assay [12] and in [13] was inactive. The compound was classed as inactive in [14] and in assay [16].
Take `C=C(C)[C@@H]1CCC2=CCC[C@@H](C)[C@]2(C)C1`: the compound was called inactive in [1], in assay [3], in [4], in [17], in assay [5] and in assay [6]. Also, the call in assay [7], in [8], in assay [10], in [19], in [12] and in assay [13] was inactive. Further, the outcome in assay [14] was inactive. The results for the AC50 in [2] and in assay [18] were 1.52 µM (active) and 9.59 µM (active), respectively.
